Most compounds without a hit are left out; they make up all but 8% or so of the library.
HT1080 IDH1KD tx = HT-1080 IDH1 knockdown cell toxicity (counter line) | HT-1080 IDH1 knockdown viability, ATP luminescence, 48 h | Potency, µM (series often up to 46.1 µM), usual class: cytotoxic | hit rate 2% among 360,000 | AID 686971
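CellTiter-Glo luminescence after 48 h compound exposure at 37 degrees C of IDH1-knockdown HT-1080 cells in 5% FBS RPMI. %Activity scaled between DMSO wells and cell-free media wells, with curves fitted and assigned curve classes.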
SW480 rereplic = DNA re-replication induction in SW480 cells; AID 624297; Potency, µM (highest dose often 46.1 µM), most hits filed as activators; SW480 DNA re-replication, Hoechst DNA content imaging, 48 h; hit rate 1.8% among 340,000; also: nearly all actives have a fitted effect of over 55% in size
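Image-based read-out: total Hoechst fluorescence of nuclei (405 nm excitation, 500-530 nm emission), with hits raising the fraction of high-intensity nuclei. SW480 colon cells incubated 48 hr with compounds at 37 C.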
KB-3-1 cytotox = kills parental KB-3-1 adenocarcinoma cells; hit rate 1.4% among 400,000; KB-3-1 viability, CellTiter-Glo ATP luminescence, 72 h; AID 1347075; Potency, µM (top dose mostly 46.1 µM), usual class: cytotoxic; also: nearly all actives have a fitted effect of over 60% in size
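Here the drug-naive KB-3-1 line serves as comparator for MDR sub-line selectivity; cells received compound titrations, 72 h at 37 °C, then CellTiter-Glo readout.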
MCF10A rerep = inducers of DNA re-replication in MCF 10A breast cells; AID 624296; hit rate 2.9% among 350,000; Potency, µM (titrated, usually from 46.1 µM), most hits filed as activators; MCF 10A DNA re-replication, Hoechst nuclear intensity, 48 h; also: nearly all actives have a fitted effect of over 50% in size
HT1080-NT tox = kills 2HG-producing HT-1080-NT fibrosarcoma cells | AID 686970 | Potency, µM (titrated, usually from 46.1 µM), actives largely listed as cytotoxic | HT-1080-NT fibrosarcoma viability, CellTiter-Glo ATP luminescence, 48 h | hit rate 1.6% among 360,000;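 also: NT is the 2HG producing partner of a matched IDH1 knockdown line; nearly all actives have a fitted effect of over 55% in size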
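Viability by CellTiter-Glo luminescence after 48 h compound exposure at 37C of HT-1080-NT cells (750/well, RPMI, 5% FBS). % activity scaled between DMSO wells and medium-only wells, then curve-fitted and categorized by curve class.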
KB-V1 cytotox = kills drug-selected multidrug resistant KB-V1 cells | KB-V1 MDR cells viability, CellTiter-Glo, 72 h | Potency, µM (doses to about 46.1 µM), usual class: cytotoxic | hit rate 3.4% among 400,000; also: nearly all actives have a fitted effect of over 60% in size
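Cells of the MDR subline KB-V1 are plated, dosed with compound at multiple concentrations, and incubated 72 h at 37 degrees C; CellTiter-Glo is then added and luminescence read after 10 min.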
Numbers stand for hits; – = inactive; ? = inconclusive; · = not tested or not shown. Calls follow the shape of the dose curve; as a rule, active = well fitted curve in the direction sought with a large enough effect; inconclusive = small, poorly fitted or top-dose-only effect, or another doubt; inactive = no such curve, though single readings can be large; an effect the other way counts as inactive or inconclusive.

SMILES	HT1080 IDH1KD tx	SW480 rereplic	KB-3-1 cytotox	MCF10A rerep	HT1080-NT tox	KB-V1 cytotox
CCCCn1c(=N)n(CC(O)COc2ccccc2)c2ccccc21 (centres undefined)	?	?	?	–	?	21µM
Cc1cccn2c(=O)c3cc(C(=O)NCc4ccco4)c(=N)n(C(C)C)c3nc12	–	?	–	–	–	?
COC(=O)N/N=C(\C)c1ccc(OC(F)F)cc1	–	–	–	–	–	?
C=CCNC(=O)/C(C#N)=C/c1ccccc1OCc1ccc(C(=O)OC)cc1	?	–	–	4.6µM	?	?
N#Cc1cccc(S(=O)(=O)N2CCN(S(=O)(=O)c3ccc4c(c3)OCCO4)CC2)c1	·	·	–	·	·	–
COc1ccc(OC)c2c(/C=C/c3c[nH]c4ccccc34)ccnc12	·	·	4.1µM	·	·	?
COC(=O)c1c(-c2ccc(Cl)cc2)noc1N1CCN(c2cccc(C(F)(F)F)c2)CC1	·	·	–	·	·	–
CCNC(=O)c1cccc(S(=O)(=O)N2CCCCCC2)c1	–	–	–	–	–	–
COc1ccc(Cc2nc3ccc(C(=O)NCCc4ccc(Cl)cc4)cc3o2)cc1	·	·	–	·	·	–
CCOc1ccc(OCCNC(=O)c2ccc3c(c2)nnn3CC)cc1	–	–	–	–	–	23µM
CC1=C[C@@H](O)CC(C)(C)[C@@H]1/C=C/C(C)=C/C=C/C(C)=C/C=C/C=C(C)/C=C/C=C(C)/C=C/C1=C(C)C[C@H](O)CC1(C)C	·	?	·	30µM	·	·
COc1ccc2cc(CN(Cc3cccnc3)S(=O)(=O)c3ccccc3)c(=O)[nH]c2c1	–	–	?	–	–	16µM
Cc1ccccc1OCCNc1cc(N2CCN(CCO)CC2)ccc1[N+](=O)[O-]	15µM	–	–	–	?	?
O=C(O)c1cc([N+](=O)[O-])c(Sc2nc3ccccc3[nH]2)c([N+](=O)[O-])c1	–	?	–	–	–	?
c1ccc(N(c2ccccc2)c2nc(-n3ccnc3)nc(-n3ccnc3)n2)cc1	?	–	–	20µM	–	?
Cc1ccc(S(=O)(=O)N(C)CCCC(=O)Nc2ccc(C)cc2C)cc1	–	?	–	–	–	21µM
COc1ccc(N2C(=O)CC(Sc3nc4ccccc4s3)C2=O)cc1 (centres undefined)	–	–	–	?	–	–
C=CCNC(=O)c1ccc([N+](=O)[O-])c(Cl)c1	–	–	–	–	–	–
Cc1ccc(OCC(=O)Nc2ccc(OCc3cc(=O)n4ccsc4n3)cc2)cc1	·	·	–	·	·	–
CC(=O)Nc1ccc(C(=O)OCc2ccc(Br)cc2)cc1	–	–	–	?	–	18µM
CCOC(=O)c1cccc(NC(=O)CCCn2c(C)c3cnn(-c4ccccc4)c(=O)c3c2C)c1	·	·	–	·	·	–
CCn1c2ccccc2c2cc(/C=N/n3c(-c4cc(C)[nH]n4)n[nH]c3=S)ccc21	?	–	–	8.2µM	–	–
CCNC1CCC(Nc2ccnc3cc(Cl)ccc23)CC1 (centres undefined)	?	?	?	–	–	?
Cc1nc(N2CCCC2)ncc1C(=O)N1CCN(c2ccccc2F)CC1	·	·	–	·	·	–
COc1ccc(CC(N)c2csc(NC(=O)c3ccc(F)cc3)n2)cc1 (centres undefined)	?	·	–	·	20.6µM	–
SMILES	HT1080 IDH1KD tx	SW480 rereplic	KB-3-1 cytotox	MCF10A rerep	HT1080-NT tox	KB-V1 cytotox
O=C(Nc1nnc(-c2ccncc2)s1)Oc1ccc2ccccc2c1	·	·	?	·	·	–
O=S1(=O)C=C(SCc2ccccc2)Nc2ccccc21	–	–	?	–	–	18.4µM
Cc1nc2ccccc2n1CC(=O)NN	–	–	–	–	–	–
COc1ccc(OC)c(-c2csc(NC(=O)c3ccc(F)cc3)n2)c1	?	?	?	6.51µM	?	–
COc1cc(/C=C(\C#N)c2nc3ccccc3[nH]2)cc(Br)c1OCc1ccc(F)cc1	–	?	–	8.2µM	–	–
Cc1cc(NC(=O)CSc2nc(-c3ccc(Cl)cc3)cs2)no1	?	–	–	–	?	–
CO/N=C/c1ccc(N2CCOCC2)c([N+](=O)[O-])c1	–	–	–	–	–	–
